This is a sample that favours compounds with a hit; in the whole collection about 3.9% have one here.
3CLpro inhibitor: SARS-CoV 3CLpro protease inhibition. recombinant SARS-CoV 3CLpro, quenched FRET peptide cleavage. inhibition, % at 6 µM. 290,000 compounds, 0.14% hits. AID 1706; in the data active means inhibition above about 12%
CCHF vOTU inh: CCHFV vOTU protease inhibition; Pep-AMC fluorescence; inhibition, % at 11.5 µM; 370,000 compounds, 0.55% hits; AID 651958; in the data active means inhibition above about 30%; further: 0% = vehicle wells with enzyme and 100% = no enzyme wells
Anthrax LF prot: blocks Bacillus anthracis lethal factor protease; P15917; multiplex microsphere protease cleavage assay, LF; inhibition, % at 10 µM; 360,000 compounds, 0.12% hits; AID 588501; further: plate controls were buffer without enzyme for full effect and enzyme alone for no effect
Target sequence (P15917 whole entry, looked up): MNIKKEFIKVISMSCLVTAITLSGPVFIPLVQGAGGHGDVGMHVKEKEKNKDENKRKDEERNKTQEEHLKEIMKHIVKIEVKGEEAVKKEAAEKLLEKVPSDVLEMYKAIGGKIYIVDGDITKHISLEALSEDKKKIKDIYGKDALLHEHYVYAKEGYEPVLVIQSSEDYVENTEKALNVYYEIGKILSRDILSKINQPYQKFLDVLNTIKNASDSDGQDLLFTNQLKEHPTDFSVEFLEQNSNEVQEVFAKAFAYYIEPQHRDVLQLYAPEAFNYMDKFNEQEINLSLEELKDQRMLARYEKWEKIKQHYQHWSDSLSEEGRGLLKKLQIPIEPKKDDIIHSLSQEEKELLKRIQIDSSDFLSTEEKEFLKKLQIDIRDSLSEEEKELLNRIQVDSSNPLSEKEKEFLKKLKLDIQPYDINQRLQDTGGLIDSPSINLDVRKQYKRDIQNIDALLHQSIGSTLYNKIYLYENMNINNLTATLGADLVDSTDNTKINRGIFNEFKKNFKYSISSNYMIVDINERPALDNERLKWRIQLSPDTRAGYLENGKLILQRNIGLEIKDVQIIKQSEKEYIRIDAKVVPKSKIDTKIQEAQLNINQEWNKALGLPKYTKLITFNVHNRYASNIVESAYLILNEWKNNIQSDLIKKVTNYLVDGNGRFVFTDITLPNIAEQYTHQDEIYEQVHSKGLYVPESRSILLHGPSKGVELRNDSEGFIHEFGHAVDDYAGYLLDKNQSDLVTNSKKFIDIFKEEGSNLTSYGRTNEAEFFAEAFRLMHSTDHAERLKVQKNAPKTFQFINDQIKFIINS
BoNT-A LC inh2: BoNT A light chain protease inhibition; multiplex microsphere protease substrate cleavage, flow cytometry; inhibition, % at 10 µM; 360,000 compounds, 0.17% hits; AID 588499; further: plate controls were buffer without enzyme for full effect and enzyme alone for no effect
Autofluor counter: counter-screen for toxin protease inhibitors: compound fluorescence; AID 624483; fluorescence intensity (concentration not given with the values); compound autofluorescence counterscreen, microsphere flow cytometry; active compounds read high; 360,000 compounds, 3.1% hits; in the data active means fluorescence intensity above about 16000; inconclusive means no clear call, values can overlap the other calls
BoNT F protease: blocks Botulinum neurotoxin F light chain protease | AID 588497 | Multiplex microsphere protease cleavage assay, flow cytometry | inhibition, % at 10 µM | 360,000 compounds, 0.22% hits; in the data active means inhibition above about 35%, passing the limit was not always enough; inconclusive means no clear call, values can overlap the other calls; further: plate controls were buffer without enzyme for full effect and enzyme alone for no effect
* hit, by the source's call; ? = inconclusive; / = no result given. Unless noted, no stated cut-off is given here; in the data, active means inhibition above about 30%; inconclusive means no clear call, values can overlap the other calls; inactive means below that.

SMILES | 3CLpro inhibitor | CCHF vOTU inh | Anthrax LF prot | BoNT-A LC inh2 | Autofluor counter | BoNT F protease
Cc1ccc(N2C(=O)C3C(C2=O)C2C=CC3C23CC3)cc1 (centres undefined) | -1.6 | 3.3 | -2.7 | ? | 19890* | -0.2
O=C1N(Cc2cccc(Cl)c2)C[C@@H]2C[C@@H](c3cccc4ncccc34)N3CCC[C@@]123 | 0.0 | -1.6 | -2.4 | -1.1 | 4913 | -5.9
O=C(CC(O)(c1ccccc1)C(F)(F)C(F)F)c1cccs1 (centres undefined) | 0.4 | -1.7 | -1.0 | ? | 20372* | -3.7
CN(C)S(=O)(=O)c1ccc(/C(O)=C2/C(=O)C(=O)N(Cc3cccnc3)C2c2cccs2)cc1 (centres undefined) | -2.0 | 7.3 | 3.6 | 1.0 | 5591 | -1.7
COC(=O)c1cc(NC(=O)NC2CCCCN(Cc3cccc(Cl)c3)C2=O)cc(C(=O)OC)c1 (centres undefined) | / | -2.6 | / | / | / | /
CCn1c(CSc2nc3ccccc3[nH]2)n[nH]c1=S | 3.4 | / | -0.6 | 1.6 | 23009* | 2.1
COC(=O)C[C@H]1CC[C@@H]2[C@@H](COc3ccc(NC(=O)c4ccno4)cc3C(=O)N2C)O1 | / | 14.2 | / | / | / | /
O=C(CSCc1ccc(F)cc1)N1CCN(c2ccc(F)cc2)CC1 | -0.5 | 10.2 | -1.4 | 0.9 | 10897 | 2.4
O=C(Nc1nccs1)Oc1ccccc1 | -0.2 | -2.6 | -7.4 | ? | 20333* | 1.7
O=C(CCc1ccccc1)N[C@H]1[C@H](OCc2ccccc2)CCC[C@@]12C(=O)N(Cc1ccccc1)c1ccc(-c3ccsc3)cc12 | / | 1.6 | / | / | / | /
Cc1ccc(NC(=O)NNC(=O)CCn2nc(C)c([N+](=O)[O-])c2C)cc1C | / | -5.7 | / | / | / | /
CCOc1ccc(C(=O)NCCc2cnc[nH]2)cc1 | 3.5 | -11.5 | 8.4 | 0.8 | 3918 | 49.9*
O=C(CSc1nnc(Cc2ccccc2)n1-c1ccccc1)NNC(=O)Cc1ccccc1 | 5.7 | 2.9 | 2.9 | 1.6 | 21981* | 2.5
O=C(c1cccc(S(=O)(=O)N2CCCC2)c1)N1CCN(c2ccccc2)CC1 | -5.4 | -6.7 | -0.8 | -1.5 | 21121* | -2.2
CCCOc1ccc(C(=O)c2nc3c(n2O)CCCC3)cc1 | 1.9 | 9.9 | 2.6 | 1.4 | 22563* | 0.4
COc1ccc(CNc2oc(COc3ccc(Cl)cc3)nc2C#N)cc1 | 5.5 | -7.2 | -3.3 | -4.2 | 20982* | -9.9
COc1ccc(CN2CCCC(C(=O)N3CCCCC3)C2)c(OC)c1 (centres undefined) | 2.0 | / | -16.8 | -0.5 | 3846 | 2.0
COC(=O)c1sc(N)c(C(=O)OC)c1COC(=O)c1c(C)noc1C | -4.0 | 4.9 | -6.2 | 5.5 | 20148* | 10.3
CC(C)Cn1c(NCCO)nc2ccccc21 | -1.6 | -5.4 | -0.8 | 1.1 | 19740* | 0.2
Cc1cccc(COC[C@H](CC(C)C)N2CCN(C(=O)c3ccc(C(F)(F)F)cc3)CCC2=O)c1 | / | 20.9 | -10.7 | -0.3 | 6041 | -1.7
CCOC(=O)CC1NC(=O)c2ccccc21 (centres undefined) | -2.0 | -4.6 | -2.0 | -0.7 | 2467 | -4.1
O=C(CN1C(=O)CCSc2ccccc21)Nc1ccc(F)cc1F | / | -2.5 | / | / | / | /
CC(=O)CC[C@H]1CC[C@]2(CCCN(C(=O)c3ccco3)C2)O1 | / | -2.6 | / | / | / | /
CC(C)NC(=O)CC1OC(=O)c2ccccc21 (centres undefined) | 7.3 | 5.4 | -1.0 | 0.5 | 23103* | 0.1
COc1cc(C=Nn2c(-c3n[nH]c4c3CCC4)n[nH]c2=S)ccc1OCc1ccccc1 | / | 2.5 | / | / | / | /
SMILES | 3CLpro inhibitor | CCHF vOTU inh | Anthrax LF prot | BoNT-A LC inh2 | Autofluor counter | BoNT F protease
Cc1nnc(SCCc2ccccc2)[nH]c1=O | -1.6 | -7.4 | 0.5 | ? | 19226* | 8.1
O=C(CN1CCc2onc(-c3ccc(-n4cc(C5=CCCCC5)nn4)cc3)c2C1=O)N1CCOCC1 | / | -3.5 | / | / | / | /
c1ccc(-c2nnc3n2N=C(c2ccc4c(c2)OCO4)CS3)nc1 | 2.3 | -4.3 | -0.8 | 4.8 | 18035* | 5.6
CCS(=O)(=O)N1N=C(c2cccc(NS(C)(=O)=O)c2)CC1c1ccc(C)cc1 (centres undefined) | -2.2 | -12.0 | 16.9 | 26.4 | 21472* | -1.1
NNC(=S)Nc1ccc(OC(F)(F)F)cc1 | -0.9 | 7.7 | / | / | / | /
O=C(CN1CCN(c2nc(-c3ccccc3)cs2)CC1)Nc1ccc(Cl)cc1 | / | 9.8 | / | / | / | /
COC(=O)[C@]1(C#N)CC(=O)N(CC(C)C)[C@@H]1c1ccccc1 | / | -0.7 | / | / | / | /
COC(=O)[C@]12C[C@H](CC(=O)NCCCCc3ccccc3)C(=O)N(CCc3ccc(OC)c(OC)c3)C1=C[C@H](C(C)(C)C)O[C@@H]2C | / | 21.3 | / | / | / | /
Cn1c(SCC(=O)OC2CCCCC2)nnc1-c1ccc2c(c1)OCO2 | -7.8 | -6.0 | 1.7 | 2.1 | 21547* | 3.2
O=c1[nH]c(C2CCCN(S(=O)(=O)c3ccc(F)cc3)C2)nc2c1nnn2Cc1ccccc1 (centres undefined) | -3.5 | -5.2 | -0.3 | 2.4 | 21368* | 3.7
CCNC(=O)NC(=O)C(C)OC(=O)c1oc2ccc(OC)cc2c1C (centres undefined) | 0.1 | -2.6 | -20.7 | 3.6 | 21371* | 4.5
CC1(C)N=C(N)NC(Nc2ccc(Br)cc2)=N1 | 7.1 | 2.0 | -2.1 | -1.6 | 23628* | -3.2
COc1ccc(N=C(N)NC(=O)OCc2ccccc2)cc1 | / | -6.5 | / | / | / | /
CCCCCCCCCCOC(=O)c1csc2nnsc12 | 2.9 | 6.6 | -1.6 | ? | 20631* | -3.3
CCN(CCNC(=O)[C@H]1C=C(OC)C(=O)C[C@H](c2ccccc2)[C@H]1C)C(C)=O | / | 1.0 | / | / | / | /
O=C(N/N=C\c1ccncc1)c1ccccc1O | 2.2 | -3.1 | -3.6 | 0.0 | 1911 | -7.3
COc1ccc(C(=O)N2CCCC(c3nc(-c4cccs4)no3)C2)cc1 (centres undefined) | 3.0 | 3.8 | -4.4 | -1.6 | 19734* | -2.4
COc1ccc(C#CCN(C)/C(N)=N/C(=O)OCc2ccccc2)cc1 | / | -2.9 | / | / | / | /
Cc1cc(Br)ccc1NC(=O)CNC(=O)CSc1n[nH]c(N)n1 | -7.8 | -3.2 | -9.1 | 1.3 | 3808 | 40.0*
C[C@H]1CN([C@@H](C)CO)C(=O)CCCn2nncc2CO[C@@H]1CN(C)C(=O)Nc1ccccc1F | / | 3.3 | / | / | / | /
c1coc(CN(Cc2ccco2)c2ncnc3c2oc2ccccc23)c1 | 0.9 | / | -2.6 | 1.0 | 19845* | -1.3
COCCCNC(=O)c1ccc(C(=O)NCCCOC)cc1 | -1.3 | -17.4 | 2.0 | 0.1 | 22526* | -2.2
CCOCCCn1c(=N)c(C(=O)NCCN2CCOCC2)cc2c(=O)n3cccc(C)c3nc21 | -7.0 | -160.9 | 0.2 | -1.1 | 22990* | -2.5
COC(=O)[C@]12C[C@H](CC(=O)N3CCCCC3)C(=O)N(CCc3ccc(OC)c(OC)c3)C1=C[C@H](C1CCCC1)O[C@@H]2C | / | 10.7 | / | / | / | /
Cc1nc(NC(=O)c2ccccc2)sc1-c1csc(NCCc2ccccc2)n1 | 1.6 | -3.6 | 2.0 | 3.9 | 25254* | 1.5
Cc1ccc(-n2nc3c(c2NC(=O)c2c(-c4ccccc4Cl)noc2C)CS(=O)(=O)C3)c(C)c1 | 1.4 | -0.5 | -1.7 | ? | 23658* | -3.2
CCC(C)(C)n1nnnc1C(c1cc2ccc(OC)cc2[nH]c1=O)N1CCN(C2CCCCC2)CC1 (centres undefined) | 3.1 | 3.8 | 2.6 | ? | 21897* | -4.6
COc1ccc(C2=NN(C(=O)c3cccc([N+](=O)[O-])c3)C(c3cccc([N+](=O)[O-])c3)C2)cc1 (centres undefined) | 3.3 | -1.8 | -0.1 | 1.2 | 19134* | -1.8

Compound activity (PubChem)
